In PubChem BioAssay AID1863 (Southern Research Specialized Biocontainment Screening …, 2009) one finds inhibition data, which are given here for 94 compounds.

The structures appear in SMILES notation. The campaign covered roughly 300,000 compounds. About 480 (0.16%) were called active. Only a sample is shown. Results with a measured potency or affinity are listed apart. Values without a mark were called inactive.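 How the source made its calls: active means inhibition over 29.93%, a cutoff 3 SD above the screen mean, later confirmed by dose response; inconclusive means inhibition over 29.93% but no dose response follow-up; inactive means inhibition at most 29.93% or unconfirmed.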

By inhibition is commonly meant the change of the read-out against control, counted positive when it falls.

The assay is described as follows: inhibitors of PhoP regulon expression, primary screen, Salmonella Typhimurium, GFP reporter (AID 1863).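 Further: 0% = low Mg2+ inducing control and 100% = high Mg2+ repressing control.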 To be noted: S. Typhimurium PhoP-regulated promoter GFP reporter, 4 h; at 50 µM; active compounds read high.
As to `Cc1c(Cl)cccc1NC(=S)N1CCOCC1`, the inhibition was -2.07%. To `O=C(Nc1c2c(nn1-c1cccc(Cl)c1)CS(=O)(=O)C2)C1CC1` belongs -4.19%; to `CCNC(=S)Nc1ccc(-c2nc3ccccc3[nH]2)cc1`, -10.4%. To `COc1ccc(NC(=O)c2cn3c(nc4ccccc43)c(C#N)c2C)cc1` belongs -3.66%. In the case of `CC1CCN(S(=O)(=O)c2ccc3c(c2)c(=O)c(C(=O)N2CCOCC2)cn3C)CC1`, the inhibition was -0.29%.

Turning to `Cc1c(CC(=O)N[C@@H](C)C(=O)O)c(=O)oc2c(C)c3occ(-c4ccccc4)c3cc12`, the inhibition is 9.42%. To `C=CCN(Cc1nc(-c2ccccc2)no1)C(=O)c1ccc2c(c1)OCO2` belongs 1.88%; to `O=[N+]([O-])c1ccc(/C=N/NC(=S)Nc2ccccc2)o1`, 18.4%. To `O=C(/C=C/c1cccc([N+](=O)[O-])c1)NCCSCc1cccc(Cl)c1` belongs -1.04%; to `CCCCCCCCCC(=O)N1CCN(c2cc3c(cc2F)c(=O)c(C(=O)O)cn3CC)CC1`, 6.32%; to `CCn1cc(C(=O)O)c(=O)c2cnc(N3CCN(C(=S)NC(=O)c4ccc(F)c(F)c4)CC3)nc21`, 7.64%. To `CCOC(=O)c1sc(N)c(C#N)c1CSc1nnc(C2CC2)n1N` belongs 0.84%. Consider `COc1cccc2c1OC[C@@H](CO)[C@H]2N(C)C(=O)Nc1ccc(Cl)cc1`, for which the inhibition was -5.57%. To `Cn1nnnc1SCC1=C(C(=O)O)N2C(=O)C(NC(=O)C3CC3c3ccccc3)C2SC1` (centres undefined) belongs 5.81%; to `CO[C@@]1(NC(=O)CSCC#N)C(=O)N2C(C(=O)O)=C(CSc3nnnn3C)CS[C@@H]21`, 2.92%.

As for `COC(=O)C(C)Oc1cc(OC(C)C(=O)OC)c2c(-c3ccccc3)cc(=O)oc2c1` (centres undefined), the inhibition was -1.83%. To `c1ccc(-c2ccc(-c3ccccn3)nn2)nc1` belongs 17.9%. To `c1ccc(-c2ccccn2)nc1` belongs 1.51%; to `C[C@H](NC(=O)C1CC(=O)N(c2ccc3c(c2)OCCO3)C1)C(=O)NC1CCCC1` (some centres undefined), -3.6%; to `CCN(CC)C(=O)COc1ccc(N(C)S(=O)(=O)c2ccc(NC(C)=O)cc2)cc1`, -5.37%. To `COc1cc(-c2nc(N)n[nH]2)cc(OC)c1OC` belongs -10.2%; to `COc1cc(Nc2ncnc(N)n2)cc(OC)c1OC`, -3.05%; to `COc1cccc(OCCNc2cc(Cl)ccc2[N+](=O)[O-])c1`, 6.62%. For the compound `Cc1ccc(NC(=O)C2(C)Cc3ccccc3C(=O)O2)cc1` (centres undefined), the inhibition was -8.33%.

`CC1CCN(CC(=O)Nc2cccc(C(=O)Nc3cccc(C(F)(F)F)c3)c2)CC1`: the inhibition is 0.24%.

Turning to `O=C(CNC(=O)c1ccccc1)Nc1cccc(C(F)(F)F)c1`, the inhibition is -8.93%. To `O=C1CCN(N=Nc2cccc(Cl)c2)N1` belongs -4.47%; to `COc1ccc(N2CCN(C(=O)CN(C3CCCCC3)S(C)(=O)=O)CC2)cc1`, -3.93%. To `O=S(=O)(NCc1ccccc1)NCc1ccccc1F` belongs -1.32%; to `O=C(O)c1ccc(CNCc2ccccc2F)cc1`, 0.78%. To `Cc1csc(C(=O)O)c1NC(=O)c1c(Cl)cccc1Cl` belongs -3.3%; to `CCn1nc(C(=O)N2CCN(Cc3ccc4c(c3)OCO4)CC2)c2ccccc2c1=O`, -2.79%. Take `CCOC(=O)c1cn(CC)c2cc3c(cc2c1=O)OCO3`: the inhibition was 7.75%. To `CCn1ccc(=O)c2cc3c(cc21)OCO3` belongs 2.11%. On to `CCn1cc(C(=O)N[C@H](C(=O)O)C(C)C)c(=O)c2cc3c(cc21)OCO3`, for which the inhibition was 25.9%. To `Cn1c(SCC(=O)NC2CCCCC2)nnc1-c1cc2cc(Cl)ccc2o1` belongs 5.87%; to `CC(C)CC(=O)NC(c1cccs1)c1ccc2cccnc2c1O` (centres undefined), 9.48%. To `CCC(=O)NC(c1cccs1)c1ccc2cccnc2c1O` (centres undefined) belongs 27%.

Consider `O=C1OCc2cc(NC(=O)C3CCCO3)ccc21` (centres undefined), for which the inhibition is 13.1%. As for `COc1ccc(Cc2nc3ccc(C(=O)N4CCC[C@H]4CO)cc3o2)cc1`, the inhibition is -5.77%.

Consider `COc1ccc2[nH]c3c(=S)nc[nH]c3c2c1`, for which the inhibition was 11.1%.

`COc1ccc2[nH]c3c(Cl)ncnc3c2c1`: the inhibition was 2%. To `Cc1ccc(C)c2c1[nH]c1ccccc12` belongs -11.2%. For the compound `Cc1cc2[nH]c3ccccc3c2c(C)n1`, the inhibition is 17.6%. To `Cc1ccc(C2(c3noc(CN(C)Cc4ccccn4)n3)CCCC2)cc1` belongs 1.51%; to `O=C(O)Cn1c(O)c(C2=c3ccccc3=NC2=O)sc1=O`, 3.25%. Turning to `COc1cccc(N/C(N)=N/c2nc(C(F)(F)F)cc(C(F)(F)F)n2)c1`, the inhibition is -1.8%. To `O=S1(=O)N=C(N/N=C/c2cccs2)c2ccccc21` belongs 0.95%; to `O=S1(=O)N=C(N/N=C/c2ccco2)c2ccccc21`, 11.7%; to `O=c1[nH]c2ccccc2n2cnnc12`, 3.8%. With `S=c1[nH]c2ccccc2n2c(=S)[nH]nc12`, the inhibition was 4.88%.

On to `C=CCn1c(SCC(=O)OCC)nc2cc(C(=O)NCc3ccco3)ccc2c1=O`, for which the inhibition was -4.98%.

Consider `CCCn1nc(C(=O)OCC(=O)Nc2cccc(S(N)(=O)=O)c2)c2ccccc2c1=O`, for which the inhibition was -1.14%. To `Nc1c2ccccc2nc2ccccc12` belongs 20.8%; to `Nc1[nH]nc2nc3ccccc3cc12`, 0.6%; to `Nc1nc(-c2cccnc2)nn1C(=O)c1ccccc1Cl`, 0.52%. On to `COc1ccc(-c2csc(NC(=O)COC(=O)c3ccco3)n2)cc1`, for which the inhibition was 5.57%. To `Cc1ccc(C(=O)OCC(=O)NC(=O)c2cccn2C)cc1[N+](=O)[O-]` belongs -12.8%; to `COCCCn1c(Cc2csc(Nc3ccc(F)cc3)n2)nnc1SCC(N)=O`, 0.4%; to `COc1ccc(/C(C)=N/NC(=O)CNC(=O)c2ccncc2)cc1`, -0.07%. To `N=c1n(CC(=O)c2ccc([N+](=O)[O-])cc2)c2ccccc2n1Cc1ccc(Cl)cc1` belongs 25.9%.

On to `N=c1n(CC(=O)c2ccc([N+](=O)[O-])cc2)c2ccccc2n1Cc1ccccc1`, for which the inhibition is 39%. As for `Cc1cc(C)n(C(=O)CNC(=O)c2ccc3c(c2)OCCO3)n1`, the inhibition was -15.6%. For the compound `CCO[C@@H]1OC(C(=O)N2CCCCCCC2)=C[C@H](c2cn(C(C)=O)c3ccccc23)[C@H]1CCCO`, the inhibition was -5.2%. To `COc1ccc(C)cc1-n1c(-c2ccncc2)n[nH]c1=S` belongs -9.19%; to `Cc1cccc(NC2=CC(=O)CC(C)(C)C2)c1C`, 2.2%. To `CC(C(=O)c1ccc(-c2ccccc2)cc1)[n+]1cccc(C(N)=O)c1` (centres undefined) belongs 2.06%. Turning to `CC(C(=O)c1ccc(Br)cc1)[n+]1cccc(NC(=O)c2ccccc2)c1` (centres undefined), the inhibition is -0.32%. To `O=C(C[n+]1cccc(CNC(=O)c2ccc(OC(F)F)cc2)c1)Nc1cccc(C(F)(F)F)c1` belongs 25.3%; to `O=C(C[n+]1cccc(CNC(=O)c2ccc(OC(F)F)cc2)c1)Nc1ccc(F)cc1`, 5.04%; to `CCOc1ccc(C(=O)NCC(=O)N2CCC3CCCCC3C2)cc1OCC` (centres undefined), 7.73%. To `COc1cc(-c2nnc(SCC(=O)/C(C#N)=C(\C)N)o2)cc(OC)c1OC` belongs 0.61%; to `CN(CCCC[C@H](CNCc1ccc(-c2ccccc2)cc1)N1C[C@H](c2ccccc2)N(CCc2ccc(Cl)c(Cl)c2)C(=O)C1=O)Cc1ccc(-c2ccccc2)cc1`, 8.2%; to `CCOc1ccc(CCN2C(=O)C(=O)N([C@H](CCCN(C)Cc3ccccc3)CNCc3ccccc3)C[C@@H]2C(C)C)cc1`, 12.1%. Consider `CCc1ccc(N2C(=O)Nc3ccccc3C2(O)C(=O)N2CCN(c3ccccn3)CC2)cc1` (centres undefined), for which the inhibition was 10.3%.

With `Cn1c(CSc2nc3ccccc3s2)nnc1SCC(=O)NCc1ccccn1`, the inhibition was -6.01%.

In the case of `Cc1cc(/C=C2/C(=O)NN(c3ccccc3)C2=O)c(C)n1-c1ccc(O)cc1`, the inhibition is -4.21%. To `O=C1NN(c2ccccc2)C(=O)/C1=C/c1coc2ccccc2c1=O` belongs 8.22%. To `CCOC(=O)C1=C(O)/C(=C/c2cccc(OC)c2O)N=C1C` belongs -9.18%. To `Cn1c(CCCNC(=O)c2cccs2)nc2ccccc21` belongs -1.8%. Take `Cc1ccc(NC(=O)c2ncc(Cl)c(Cl)c2Cl)cc1C`: the inhibition was 2%. Take `Nc1cn(C2OC(CO)C(O)C2O)c(=O)[nH]c1=O` (centres undefined): the inhibition was 3.77%. To `O=c1[nH]c(=O)n(C2OC(CO)C(O)C2O)cc1Br` (centres undefined) belongs 3.95%; to `Cc1cc(CNC(=O)c2cccnc2Cl)c2ccccc2n1`, 1.03%. To `CC[n+]1c(/C=C/Nc2ccccc2)sc2ccccc21` belongs -20.8%.

`CCN1/C(=C/c2ccc3cc(C)ccc3[n+]2CC)Sc2ccccc21`: the inhibition is -133%. To `CC[n+]1c(/C=C/C=C/N(C(C)=O)c2ccccc2)sc2ccccc21` belongs -10.1%; to `CC[n+]1c(/C=C(\C)SC)sc2ccccc21`, 0.17%; to `CCN1/C(=C\C=C(C(C)=O)C(C)=O)Sc2ccccc21`, -11.4%. To `CC[n+]1c(/C=C/C=C/N(C(C)=O)c2ccccc2)sc2cc(OC)ccc21` belongs -71.7%; to `CCN1/C(=C/C=C/C=C/C=C/c2sc3ccccc3[n+]2CC)Sc2ccccc21`, -8.59%.

As for `CC[n+]1c(/C=C(/C)SC)sc2ccccc21`, the inhibition is 0.31%. In the case of `COCCN1CCC(CNCc2c(C(=O)N3CCCCC3)nc3c(C)cccn23)C1` (centres undefined), the inhibition is -11.8%. To `CCOc1ccccc1CN1CCN(Cc2ccon2)CC1CCO` (centres undefined) belongs -9.77%.
